Experimental data as given in PubChem BioAssay AID489018 (Southern Research Specialized Biocontainment Screening …, 2010).
Screen size: about 2,300 compounds; about 350 (15%) were called active. The rule behind the calls is not given here. Not all results are given here. Potency and affinity values are given separately.

Assay: HepG2 cell cytotoxicity, dose response, cytotoxicity control for non-replicating M. tuberculosis project (AID 489018);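 note: HepG2 human liver cells; 100% = vehicle-treated cells and 0% = background signal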
Conditions: series mostly up to 20 µM; viability: at the top concentration
For `Cc1cccc(NCc2ccc([N+](=O)[O-])s2)c1`, the “viability” value was 93.2% (inactive). With `c1coc(CNc2nc(N3CCCCC3)nc3ccccc23)c1` the “viability” value was 93.1% [at 5 µM] (inactive). For `Cc1ccc(NC(=O)COC(=O)C2=COCCO2)c([N+](=O)[O-])c1`, the “viability” value was 106% (inactive). For `Cn1c(NC(=O)c2ccccc2)nc2ccccc21`, the “viability” value was 87.3% [at 5 µM] (inactive). For `COc1ccc2c(c1)sc(=N)n2C`, the “viability” value was 110% [at 5 µM] (inactive). With `Cc1ccc2c(c1)c(C1=c3ccccc3=NC1=O)c(O)n2C` the “viability” value was 85.1% (inactive). In the case of `COc1ccc(COc2cccc(C=O)c2)cc1`, the “viability” value is reported as 96% (inactive). With `COc1ccc(C(=O)OCn2nnc3ccccc3c2=O)cc1[N+](=O)[O-]` the “viability” value was 112% [at 5 µM] (inactive). In the case of `COc1ccc(C(=O)C2CCCN(C(=O)c3ccc(CSC)o3)C2)cc1F` (stereo unspecified), the “viability” value is reported as 101% (inactive). With `O=C(N/N=C/c1ccc[nH]1)c1ccncc1` the “viability” value was 97.8% (inactive). For `CCOC(=O)CC(=O)Nc1ccc(C(=O)OCC)cc1`, the “viability” value was 96.9% (inactive). In the case of `C/C(=N\Nc1nc2ccccc2[nH]1)c1cc2ccccc2o1`, the “viability” value is reported as 89.5% [at 5 µM] (inactive). For `O=C(N/N=C/C=C/c1ccccc1[N+](=O)[O-])c1ccncc1`, the “viability” value was 95.8% (inactive). With `COc1cc(Cl)cc(/C=N/NC(N)=O)c1O` the “viability” value was 103% [at 5 µM] (inactive). In the case of `O=C(NNc1nc2ccccc2s1)Nc1ccc(F)cc1`, the “viability” value is reported as 95% (inactive). In the case of `Cc1cc(N/N=C/c2ccccc2[N+](=O)[O-])nc(-n2nc(C)cc2C)n1`, the “viability” value is reported as 82.7% [at 5 µM] (inactive). For `NC(N)=N/N=C/c1cccc([N+](=O)[O-])c1O`, the “viability” value was 99.4% (inactive). For `O=C(N/N=C/c1cccc([N+](=O)[O-])c1O)c1cccs1`, the “viability” value was 90% (inactive). With `CCc1nnc(NC(=O)c2cc3ccccc3oc2=O)s1` the “viability” value was 111% [at 5 µM] (inactive). In the case of `Cn1c(=O)[nH]c(=O)c2c1nc([N+](=O)[O-])n2Cc1ccccc1`, the “viability” value is reported as 75.2% [at 5 µM] (inactive). With `C=CCc1cc(Cl)ccc1OCCCn1ccnc1` the “viability” value was 90.9% (inactive). For `COc1ccc(C2(O)CCN(CC(=O)Nc3nc(-c4ccccc4)cs3)CC2)cc1`, the “viability” value was 74.6% (inactive). For `Cc1onc(-c2ccccc2Cl)c1C(=O)O/N=C(\N)c1ccc([N+](=O)[O-])o1`, the “viability” value was 82.2% (inactive). In the case of `CCC(CC)COC(=O)C(C#N)c1nc2ccccc2nc1N1CCN(CC)CC1` (stereo unspecified), the “viability” value is reported as 80.2% (inactive). With `NCCOc1ccc(C23CC4CC(CC(C4)C2)C3)cc1` the “viability” value was 92.4% (inactive). With `O=c1[nH]c2ccccc2c2oc(CCl)nc12` the “viability” value was 105% [at 5 µM] (inactive). In the case of `N=C1/C(=C/c2ccc(OC(=O)c3ccco3)cc2)C(=O)N=C2SC=CN12`, the “viability” value is reported as 98.9% (inactive). In the case of `COC(=O)CN(C#N)c1nc(N(C)C)nc(N(C)C)n1`, the “viability” value is reported as 101% (inactive). With `O=C(Nc1nnc(C2=COCCO2)o1)c1cccc(C(F)(F)F)c1` the “viability” value was 74.1% (inactive). With `O=C(N/N=C/c1ccc(O)cc1)c1cccc(C(F)(F)F)c1` the “viability” value was 95.1% (inactive). For `COc1cccc(CN2CCC(N(CCc3ccccc3)Cc3ccccc3)CC2)c1OC`, the “viability” value was 73.7% (inactive). For `OCC#CCSc1nnc(-c2ccc(Br)cc2)o1`, the “viability” value was 98.8% (inactive). For `COc1cccc(COC(=O)CCNC(=O)c2ccc(Br)cc2)c1OC`, the “viability” value was 101% [at 5 µM] (inactive). With `CCOC(=O)COc1ccc(C(=O)Nc2cccc(Cl)c2C)cc1` the “viability” value was 90.5% (inactive). For `O=C(NNC1=Nc2ccccc2SC1)c1ccc(F)cc1`, the “viability” value was 80.8% (inactive). In the case of `O=C(Nc1nnc(-c2ccco2)o1)c1ccc(Cl)s1`, the “viability” value is reported as 100% [at 5 µM] (inactive). For `O=C(Nc1nnc(-c2ccc(Br)cc2)o1)c1ccco1`, the “viability” value was 90.6% (inactive). In the case of `CCOc1cc(-c2nnc(NC(=O)c3ccco3)o2)cc(OCC)c1OCC`, the “viability” value is reported as 71.3% (inactive). With `CCOc1ccc(OCCSc2ccc(S(=O)(=O)N3CCN(C)CC3)cn2)cc1` the “viability” value was 96.9% [at 5 µM] (inactive). For `COC(=O)c1ccc(Sc2nnnn2-c2ccccc2)c([N+](=O)[O-])c1`, the “viability” value was 98.1% (inactive). In the case of `FC(F)c1nnc2ccc(Cl)nn12`, the “viability” value is reported as 116% (inactive). For `O=C(N/N=C/c1ccc([N+](=O)[O-])s1)c1cccnc1`, the “viability” value was 70.9% (inactive). With `O=C(COc1ccccc1)Nc1nnc(-c2ccc3c(c2)CCCC3)o1` the “viability” value was 101% (inactive). With `Cc1cc(Cl)ccc1OCC(=O)NNC(=O)c1cnccn1` the “viability” value was 100% [at 5 µM] (inactive). In the case of `O=C(N/N=C\c1ccc([N+](=O)[O-])s1)c1cncc(Br)c1`, the “viability” value is reported as 86.6% [at 5 µM] (inactive). For `Cc1c(C(=O)N(C)C)sc2nc(-c3ccccn3)[nH]c(=O)c12`, the “viability” value was 105% [at 5 µM] (inactive). In the case of `CN(C)CCCNc1nc2sc3c(c2c(=O)n1CCc1ccccc1)CCCCC3`, the “viability” value is reported as 86.3% [at 5 µM] (inactive). For `CN(C)CCCn1c(=O)n(C2CCCCC2)c(=O)c2c3c(sc21)CCCCC3`, the “viability” value was 75.5% (inactive). For `Cn1c(O)c(C(=Nc2ccccc2)SCc2ccccc2Cl)c(=O)n(C)c1=O`, the “viability” value was 75% (inactive). In the case of `C=CCOc1ccc(CNCCO)cc1OCC`, the “viability” value is reported as 104% (inactive). With `CCc1cc(OCCCCNCc2ccccc2)ccc1Cl` the “viability” value was 97.5% (inactive). With `C/C(=N/Nc1ccnc2cc(Cl)ccc12)c1ccc(N)cc1` the “viability” value was 74.7% (inactive). For `CC1CCN(C(=O)COC(=O)c2cc3ccccc3cc2O)CC1`, the “viability” value was 93.4% (inactive). In the case of `CCc1c(C)c2ccc(OCC(=O)OC)cc2oc1=O`, the “viability” value is reported as 99% (inactive). In the case of `COc1n[nH]c(C(=O)Nc2cc(F)ccc2C)c1[N+](=O)[O-]`, the “viability” value is reported as 75.7% (inactive). With `Cc1cc(C(=O)N/N=C/c2ccc([N+](=O)[O-])o2)c(C)o1` the “viability” value was 88.4% (inactive). With `Nc1nonc1C(=O)N/N=C/c1ccc([N+](=O)[O-])o1` the “viability” value was 82.7% (inactive). With `COc1ccc(C(=O)NCC(=O)N/N=C/c2ccc([N+](=O)[O-])o2)cc1OC` the “viability” value was 91.9% (inactive). In the case of `Cc1cc(C)cc(OCC(=O)N/N=C/c2ccc([N+](=O)[O-])o2)c1`, the “viability” value is reported as 92% (inactive). In the case of `O=[N+]([O-])c1ccc(/C=N/NS(=O)(=O)c2ccc(Cl)cc2)o1`, the “viability” value is reported as 103% (inactive). In the case of `Cc1cccc(NC(=O)c2ccc([N+](=O)[O-])o2)c1C`, the “viability” value is reported as 95% (inactive). With `Cc1ccccc1NC(=O)c1ccc([N+](=O)[O-])o1` the “viability” value was 102% [at 5 µM] (inactive). With `O=C(Nc1ccccc1)c1cc2ccccc2o1` the “viability” value was 85.3% (inactive). In the case of `CN1C(c2ccccc2)CC(=NO)CC1c1ccccc1` (stereo unspecified), the “viability” value is reported as 108% (inactive). In the case of `COc1ccccc1NC(=O)c1cnc(SC)nc1`, the “viability” value is reported as 118% (inactive). With `O=C(CC(=O)c1cc(Cl)ccc1O)c1ccccc1` the “viability” value was 102% [at 5 µM] (inactive). For `COc1ccc(-c2noc(-c3cc4ccccc4oc3=O)n2)cc1`, the “viability” value was 100% (inactive). In the case of `O=C(N/N=C/c1ccc(Br)s1)c1ccccc1[N+](=O)[O-]`, the “viability” value is reported as 90.1% (inactive). For `CCc1nnc(N/N=C/c2ccc(-c3ccc([N+](=O)[O-])cc3)o2)n1N`, the “viability” value was 95.3% (inactive). In the case of `O=C(N/N=C\c1ccc([N+](=O)[O-])o1)c1cncc(Br)c1`, the “viability” value is reported as 109% [at 5 µM] (inactive). With `Cc1nonc1C(=O)N/N=C/c1ccc([N+](=O)[O-])o1` the “viability” value was 96.3% (inactive). In the case of `Cc1ccc(OCC(=O)N/N=C/c2ccc([N+](=O)[O-])o2)cc1`, the “viability” value is reported as 95.7% (inactive). For `O=C(N/N=C/c1ccc([N+](=O)[O-])o1)c1sc2ccccc2c1Cl`, the “viability” value was 78.8% (inactive). For `O=C(N/N=C\c1ccc([N+](=O)[O-])o1)C1COc2ccccc2O1` (stereo unspecified), the “viability” value was 101% (inactive). In the case of `COc1ccccc1OCC(=O)N/N=C/C=C/c1ccc([N+](=O)[O-])o1`, the “viability” value is reported as 93.9% (inactive). For `CCCCCCCC(=O)N/N=C/c1ccc([N+](=O)[O-])o1`, the “viability” value was 97.7% (inactive).
